In PubChem BioAssay (NCI) one finds growth inhibition data, which are given here for 7 compounds.

Experiment [1] can be described thus: NCI Yeast Anticancer Drug Screen. Data for the rad50 strain (AID 155).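 Note: 0% = growth of vehicle-only cultures of the same strain.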 Conditions: S. cerevisiae rad50 strain growth inhibition, stronger effect = higher value. Put shortly: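 A DNA repair-deficient yeast mutant serves as the test organism; compound-induced growth inhibition is calculated against vehicle-treated cells.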
Experiment [2] in a line: NCI Yeast Anticancer Drug Screen. Data for the mec2-1 strain (AID 157). Conditions: S. cerevisiae mec2-1 strain, stronger effect = higher value. A digest of the protocol: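 Cells of the genetically defined mec2-1 yeast strain are incubated with test compound. Inhibition of growth is calculated against vehicle-treated controls.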
A short description of experiment [3]: NCI Yeast Anticancer Drug Screen. Data for the sgs1 mgt1 strain (AID 161).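 Note: 0% = growth of cultures given vehicle only.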 As to conditions: S. cerevisiae sgs1 mgt1 strain, stronger effect = higher value. Put shortly:
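Read-out: growth inhibition vs vehicle controls. Cells: mutant yeast strain deficient in DNA damage repair.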

Experiment [4] in a line: NCI Yeast Anticancer Drug Screen. Data for the cln2 rad14 strain (AID 165).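 Note: 0% = growth equal to vehicle treated cultures.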 As to conditions: S. cerevisiae cln2 rad14 strain, stronger effect = higher value. Put shortly:
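The screen exposed genetically defined yeast (cln2 rad14) to test compounds and scored growth inhibition relative to vehicle-treated controls.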

Experiment [5] in a line: NCI Yeast Anticancer Drug Screen. Data for the bub3 strain (AID 167). Conditions: S. cerevisiae bub3 mutant strain, stronger effect = higher value. A digest of the protocol:
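Inhibition values come from growth of compound-treated mutant yeast normalised to vehicle-treated controls.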

Experiment [6] in a line: NCI Yeast Anticancer Drug Screen. Data for the mlh1 rad18 strain (AID 175). Conditions: S. cerevisiae mlh1 rad18 strain growth inhibition, stronger effect = higher value. A digest of the protocol: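 Compound-treated yeast growth, normalised to vehicle controls. Strain bears defined DNA repair mutations.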
Setting [7] is: at 5.0 µM (retest, dose inferred, filed as 0.5).
Where [8] appears, read: at 50.0 µM (retest, dose inferred, filed as 5.0).

SMILES strings stand for the structures. Where “and” joins values, the source holds several entries; their conditions need not be identical. Equal values may be shown once. About 79,000 compounds went through this panel and 15% of them were active in at least one assay; those are over-represented in the sample as a whole. More than one record can exist for a structure, and the calls need not agree. Calls of active or inactive are those of the source. Cut-off read from the data, not from the text of the source: active = growth inhibition above about 70%; inactive = the rest.

As to `COc1ccc(COc2ccc(C(=O)CCN3CCOCC3)cc2)cc1`, the growth inhibition in experiment [1] (setting [7]) was 47% (inactive); in experiment [1] (setting [8]), 62% (inactive); in experiment [1] (at 50.0 µM) it was 96.8% (active); in experiment [2] (setting [7]) it was 38% (inactive); in experiment [2] (setting [8]) it was 80% (active); in experiment [2] (at 50.0 µM) it was 96.5% (active). The growth inhibition was 61% (inactive) in experiment [3] (setting [7]); 87% (active) in experiment [3] (setting [8]); 97% (active) in experiment [3] (at 50.0 µM); 40% (inactive) in experiment [4] (setting [7]); 46% (inactive) in experiment [4] (setting [8]); 93.8% (active) in experiment [4] (at 50.0 µM). The growth inhibition in experiment [5] (setting [7]) is 51% (inactive); in experiment [5] (setting [8]) it was 80% (active); in experiment [5] (at 50.0 µM), 97.4% (active); in experiment [6] (setting [7]), 51% (inactive); in experiment [6] (setting [8]) it was 77% (active); in experiment [6] (at 50.0 µM), 96.8% (active).

For the compound `CC12CCCCC1C/C(=N/NC(N)=O)CC2` (stereo unspecified), the growth inhibition in experiment [1] (setting [7]) was -135% (inactive); in experiment [1] (setting [8]) it was -78% (inactive); in experiment [1] (at 50.0 µM), 8.9% (inactive) and 3.8% (inactive); in experiment [2] (setting [7]), -52% (inactive); in experiment [2] (setting [8]), -45% (inactive); in experiment [2] (at 50.0 µM) it was 13.1% (inactive) and 1.25% (inactive). Further, the growth inhibition is -64% (inactive) in experiment [3] (setting [7]); -54% (inactive) in experiment [3] (setting [8]); -5.85% (inactive) and -9.35% (inactive) in experiment [3] (at 50.0 µM); -58% (inactive) in experiment [4] (setting [7]); -42% (inactive) in experiment [4] (setting [8]); 41.9% (inactive) and -25.8% (inactive) in experiment [4] (at 50.0 µM). In addition, the growth inhibition in experiment [5] (setting [7]) is -62% (inactive); in experiment [5] (setting [8]), -49% (inactive); in experiment [5] (at 50.0 µM), -4.1% (inactive) and -11.3% (inactive); in experiment [6] (setting [7]), -123% (inactive); in experiment [6] (setting [8]) it was -99% (inactive); in experiment [6] (at 50.0 µM), 14.5% (inactive) and 10.7% (inactive).

As for `O=C(O)c1ccc(Nc2cnc3ccc(C(F)(F)F)cc3n2)cc1`, the growth inhibition in experiment [1] (setting [7]) is 18% (inactive); in experiment [1] (setting [8]), 16% (inactive); in experiment [1] (at 50.0 µM) it was 60.9% (inactive); in experiment [2] (setting [7]), 4% (inactive); in experiment [2] (setting [8]), 12% (inactive); in experiment [2] (at 50.0 µM), 41.2% (inactive). Further, the growth inhibition in experiment [3] (setting [7]) is 10% (inactive); in experiment [3] (setting [8]), 13% (inactive); in experiment [3] (at 50.0 µM), 18.2% (inactive); in experiment [4] (setting [7]), 5% (inactive); in experiment [4] (setting [8]), 12% (inactive); in experiment [4] (at 50.0 µM), -0.05% (inactive). The growth inhibition was 5% (inactive) in experiment [5] (setting [7]); 12% (inactive) in experiment [5] (setting [8]); 4.9% (inactive) in experiment [5] (at 50.0 µM); 16% (inactive) in experiment [6] (setting [7]); 16% (inactive) in experiment [6] (setting [8]); 6.7% (inactive) in experiment [6] (at 50.0 µM).

For the compound `O=C(/C=C/c1ccc(Cl)cc1)NC1C=Nc2ccc([N+](=O)[O-])cc2NC1=O` (stereo unspecified), the growth inhibition was 32% (inactive) in experiment [1] (setting [7]); 94% (active) in experiment [1] (setting [8]); 95.8% (active) in experiment [1] (at 50.0 µM); -27% (inactive) in experiment [2] (setting [7]); 93% (active) in experiment [2] (setting [8]); 96.5% (active) in experiment [2] (at 50.0 µM). Also, the growth inhibition was 29% (inactive) in experiment [3] (setting [7]); 93% (active) in experiment [3] (setting [8]); 96.6% (active) in experiment [3] (at 50.0 µM); 13% (inactive) in experiment [4] (setting [7]); 93% (active) in experiment [4] (setting [8]); 92.5% (active) in experiment [4] (at 50.0 µM). In addition, the growth inhibition in experiment [5] (setting [7]) is 0% (inactive); in experiment [5] (setting [8]) it was 92% (active); in experiment [5] (at 50.0 µM) it was 92.3% (active); in experiment [6] (setting [7]) it was 13% (inactive); in experiment [6] (setting [8]), 88% (active); in experiment [6] (at 50.0 µM) it was 97.2% (active).

As for `Oc1ccc(N=Nc2ccccn2)c(O)c1`, the growth inhibition in experiment [1] (setting [7]) was -174% (inactive) and 98% (active); in experiment [1] (setting [8]), 94% (active) and 98% (active); in experiment [1] (at 50.0 µM), 98.5% (active) and 88.8% (active); in experiment [2] (setting [7]), -53% (inactive) and 99% (active); in experiment [2] (setting [8]) it was 97% (active) and 99% (active); in experiment [2] (at 50.0 µM), 98.5% (active) and 90.5% (active). The growth inhibition in experiment [3] (setting [7]) is -67% (inactive) and 19% (inactive); in experiment [3] (setting [8]), 94% (active) and 97% (active); in experiment [3] (at 50.0 µM), 98.2% (active) and 91.2% (active); in experiment [4] (setting [7]), -66% (inactive) and 42% (inactive); in experiment [4] (setting [8]), 94% (active) and 98% (active); in experiment [4] (at 50.0 µM), 96% (active) and 86.2% (active). For the same compound, the growth inhibition is -67% (inactive) and 42% (inactive) in experiment [5] (setting [7]); 96% (active) in experiment [5] (setting [8]); 97.5% (active) and 89.8% (active) in experiment [5] (at 50.0 µM); -127% (inactive) and 100% (active) in experiment [6] (setting [7]); 95% (active) and 99% (active) in experiment [6] (setting [8]); 98.4% (active) and 89% (active) in experiment [6] (at 50.0 µM).

For the compound `O=C1c2cccc(NCCCNCCO)c2C(=O)c2cccc(NCCCNCCO)c21`, the growth inhibition in experiment [1] (setting [7]) is 33% (inactive); in experiment [1] (setting [8]) it was 47% (inactive); in experiment [1] (at 50.0 µM), 43.2% (inactive) and 9.05% (inactive); in experiment [2] (setting [7]) it was -8% (inactive); in experiment [2] (setting [8]), 2% (inactive); in experiment [2] (at 50.0 µM), 23.6% (inactive) and 5.3% (inactive). The growth inhibition in experiment [3] (setting [7]) is 26% (inactive); in experiment [3] (setting [8]), 39% (inactive); in experiment [3] (at 50.0 µM) it was 12.7% (inactive) and 88.5% (active); in experiment [4] (setting [7]) it was 30% (inactive); in experiment [4] (setting [8]), 39% (inactive); in experiment [4] (at 50.0 µM), 9% (inactive) and 48.1% (inactive). Moreover, the growth inhibition in experiment [5] (setting [7]) is 13% (inactive); in experiment [5] (setting [8]), 39% (inactive); in experiment [5] (at 50.0 µM), -8.35% (inactive) and 63.1% (inactive); in experiment [6] (setting [7]), 15% (inactive); in experiment [6] (setting [8]), 42% (inactive); in experiment [6] (at 50.0 µM), 81.5% (active) and 83.4% (active).

Regarding `CC(C)(S)C(N)C(=O)O` (stereo unspecified), the growth inhibition was -14% (inactive) in experiment [1] (setting [7]); 4% (inactive) in experiment [1] (setting [8]); -12.3% (inactive) and -14.5% (inactive) and 21.1% (inactive) in experiment [1] (at 50.0 µM); 1% (inactive) in experiment [2] (setting [7]); -8% (inactive) in experiment [2] (setting [8]); -9.15% (inactive) and 2.8% (inactive) and -17.5% (inactive) in experiment [2] (at 50.0 µM). The growth inhibition in experiment [3] (setting [7]) was -2% (inactive); in experiment [3] (setting [8]), -9% (inactive); in experiment [3] (at 50.0 µM) it was -9.7% (inactive) and -11.3% (inactive) and 3% (inactive); in experiment [4] (setting [7]), 4% (inactive); in experiment [4] (setting [8]), -1% (inactive); in experiment [4] (at 50.0 µM), -2.5% (inactive) and 45.3% (inactive) and 3.15% (inactive). Further, the growth inhibition is -9% (inactive) in experiment [5] (setting [7]); -13% (inactive) in experiment [5] (setting [8]); -13.6% (inactive) and -0.75% (inactive) and 24.6% (inactive) in experiment [5] (at 50.0 µM); -3% (inactive) in experiment [6] (setting [7]); -1% (inactive) in experiment [6] (setting [8]); 6.8% (inactive) and 9.35% (inactive) and 3.55% (inactive) in experiment [6] (at 50.0 µM).
